Source: PubChem BioAssay (NCI)
About 83,000 compounds went through this panel and 20% of them were active in at least one assay; those are over-represented in the sample as a whole.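 Each cell line was grown in a 96-well plate and treated with one concentration of compound for 48 hours. Values below 10 were considered active.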 The source made the active and inactive calls.

What was measured:
Assay in all cases: NCI-60 one-dose screen, 48 h (100 = growth as untreated, 0 = no growth, -100 = all killed)
Settings in all cases: 10 µM unless noted
T-47D breast = test system: T-47D breast
BT-549 breast = test system: BT-549 breast
MDA-MB-435 melanoma = test system: MDA-MB-435 melanoma
SW-620 colon = test system: SW-620 colon
MCF7 breast = test system: MCF7 breast
HCT-116 colon = test system: HCT-116 colon
HCC-2998 colon = test system: HCC-2998 colon
KM12 colon = test system: KM12 colon

Measured: growth

CCOc1cccc(/C(N)=N/C(N)=N/c2nc3ccccc3s2)c1
inactive: T-47D breast 73.1% | BT-549 breast 102% | MDA-MB-435 melanoma 99.9% | SW-620 colon 102% | MCF7 breast 72.6% | HCT-116 colon 72.3% | HCC-2998 colon 111% | KM12 colon 46.4%

COc1ccc(C(=O)c2c(N)c(C#N)cn2-c2ccc(Cl)cc2Cl)cc1
inactive: T-47D breast 92.9% | BT-549 breast 111% | MDA-MB-435 melanoma 97.4% | SW-620 colon 98.3% | MCF7 breast 99.4% | HCT-116 colon 97.7% | HCC-2998 colon 103% | KM12 colon 102%

Brc1cccc(-c2cc(-c3cnc4c(c3)OCCO4)n[nH]2)c1
active: MDA-MB-435 melanoma -29.3%
inactive: T-47D breast 40.2% | BT-549 breast 67.3% | SW-620 colon 25.3% | MCF7 breast 10% | HCT-116 colon 27.4% | HCC-2998 colon 46.7% | KM12 colon 41.6%

CC(C)(C)Nc1nc2c(OCCc3ccccc3)cccn2c1-c1ccc([N+](=O)[O-])cc1
inactive: T-47D breast 15.2% | BT-549 breast 95.8% | MDA-MB-435 melanoma 85.3% | SW-620 colon 77.6% | HCT-116 colon 49.7% | HCC-2998 colon 49.9% | KM12 colon 36.8%
active: MCF7 breast 7.18%

CN1CCN(c2ccc(Nc3nc(NCCCNS(=O)(=O)c4ccc(F)cc4)c4sccc4n3)cc2)CC1
inactive: T-47D breast 29.8% | BT-549 breast 65.9% | MDA-MB-435 melanoma 47.3% | SW-620 colon 70.1% | MCF7 breast 31.2% | HCT-116 colon 20.8% | HCC-2998 colon 74.3% | KM12 colon 65.3%

O=C(Nc1ccc(N=Cc2c(O)[nH]c3ccccc23)cc1)Nc1ccc(S(=O)(=O)Nc2ncccn2)cc1
inactive: T-47D breast 92.2% | BT-549 breast 103% | MDA-MB-435 melanoma 101% | SW-620 colon 103% | MCF7 breast 85% | HCT-116 colon 92.7% | HCC-2998 colon 109% | KM12 colon 50.9%

C#Cc1nc(/C=C/CCCCCCC(=O)NO)cs1
inactive: T-47D breast 51.6% | BT-549 breast 88.9% | MDA-MB-435 melanoma 55.3% | SW-620 colon 29.3% | MCF7 breast 48% | HCT-116 colon 20% | HCC-2998 colon 108% | KM12 colon 74.7%

Cc1cc(=O)[nH]c(O)c1C#N
inactive: T-47D breast 105% | BT-549 breast 113% | MDA-MB-435 melanoma 105% | SW-620 colon 96.6% | MCF7 breast 99.9% | HCT-116 colon 104% | HCC-2998 colon 114% | KM12 colon 102%

C#C[C@]1(O)CC[C@H]2[C@@H]3CC=C4c5sc(N(C)c6ccccc6)nc5CC[C@]4(C)[C@H]3CC[C@@]21C
inactive: T-47D breast 75.2% | BT-549 breast 74.6% | MDA-MB-435 melanoma 89.9% | SW-620 colon 92.3% | MCF7 breast 67.3% | HCT-116 colon 48.4% | HCC-2998 colon 109% | KM12 colon 54.6%

NC(=O)c1ncn2c(=O)n(CCF)nnc12
inactive: T-47D breast 88.8% | BT-549 breast 110% | MDA-MB-435 melanoma 82.4% | SW-620 colon 40.4% | MCF7 breast 57.8% | HCT-116 colon 47.4% | HCC-2998 colon 56.4% | KM12 colon 83.5%

CCc1cc2c(cc1Cl)nc1c(=O)[nH]c(=O)nc-1n2CCOCC(C)C
inactive: T-47D breast 75.2% | BT-549 breast 94% | SW-620 colon 70.2% | MCF7 breast 39.5% | HCT-116 colon 37.9% | HCC-2998 colon 80.3% | KM12 colon 74.3%
active: MDA-MB-435 melanoma 3.04%

CN1CCN(Cc2ccc(NC(=O)c3cncc(C#Cc4cnc5ccc(NCCO)nn45)c3)cc2C(F)(F)F)CC1
inactive: T-47D breast 21.5%
active: BT-549 breast -32.2% | MDA-MB-435 melanoma -6.87% | SW-620 colon -13.2% | MCF7 breast -43.5% | HCT-116 colon 0.878% | HCC-2998 colon -8.28% | KM12 colon -4.28%

CN1CCN(c2ccc(Nc3nc(NCCCNS(=O)(=O)c4cccc5ccccc45)c4sccc4n3)cc2)CC1
active: T-47D breast -2.47% | BT-549 breast -87.3% | MDA-MB-435 melanoma -73% | SW-620 colon -0.438% | MCF7 breast -20.9% | HCT-116 colon -73% | HCC-2998 colon -51.4% | KM12 colon 4.02%

CNC(=O)c1cc(N2CCc3cc(NC(=O)Nc4ccc(N5CCOCC5)c(C(F)(F)F)c4)ccc32)ccn1
inactive: T-47D breast 28.1% | MDA-MB-435 melanoma 41.5% | SW-620 colon 34.6% | MCF7 breast 12.4% | HCC-2998 colon 22% | KM12 colon 11.1%
active: BT-549 breast -12.6% | HCT-116 colon 2.52%

O=C1[C@@H]2Cc3c([nH]c4ccccc34)[C@H](c3ccc(Br)cc3)N2C(=O)CN1C1CCN(Cc2c(Cl)cccc2Cl)CC1
inactive: T-47D breast 88.5% | BT-549 breast 110% | MDA-MB-435 melanoma 100% | SW-620 colon 92.7% | MCF7 breast 68.3% | HCT-116 colon 78.8% | HCC-2998 colon 101% | KM12 colon 99.1%

CN1CCN(c2ccc(Nc3nc(NCCNS(=O)(=O)c4ccccc4)c4sccc4n3)cc2)CC1
inactive: T-47D breast 86.3% | BT-549 breast 108% | MDA-MB-435 melanoma 105% | SW-620 colon 101% | MCF7 breast 92.1% | HCT-116 colon 96% | HCC-2998 colon 106% | KM12 colon 103%

Cc1ccccc1N1CCN(C2=C(Cl)C(=O)c3ncccc3C2=O)CC1
inactive: BT-549 breast 99.1% | HCC-2998 colon 105% | KM12 colon 87.2%
active: T-47D breast -52.5% | MDA-MB-435 melanoma -62.9% | SW-620 colon -27.8% | MCF7 breast -29.3% | HCT-116 colon -95.2%

Fc1cccc(Cl)c1/C=N/Nc1nc(N/N=C/c2c(F)cccc2Cl)nc(N2CCCCC2)n1
active: MDA-MB-435 melanoma 3.75% | MCF7 breast 3.1%
inactive: T-47D breast 11% | BT-549 breast 68.4% | SW-620 colon 17.2% | HCT-116 colon 19.5% | HCC-2998 colon 24.4% | KM12 colon 10.8%

O=S(=O)(NCCCNc1nccc(-c2[nH]c(-c3ccccc3)nc2-c2ccc(F)c(O)c2)n1)c1cccc(F)c1
inactive: T-47D breast 73.4% | BT-549 breast 96.4% | MDA-MB-435 melanoma 38% | SW-620 colon 120% | MCF7 breast 78.3% | HCT-116 colon 72.2% | HCC-2998 colon 114% | KM12 colon 88.9%

CCc1cc(OC(=O)N2CCN(CCC(C)(COC(C)(C)C)COC(C)(C)C)CC2)ccc1Nc1cc(-c2ccc(-n3cccn3)cc2)[nH]n1
inactive: T-47D breast 61% | BT-549 breast 108% | MDA-MB-435 melanoma 85.3% | SW-620 colon 94.8% | MCF7 breast 50.1% | HCT-116 colon 66.3% | HCC-2998 colon 91.5% | KM12 colon 85.6%

COc1cc(/C=C2/C(=O)Nc3ccc(Cl)cc32)ccc1OCc1ccc(Cl)cc1
inactive: T-47D breast 80.5% | BT-549 breast 101% | MDA-MB-435 melanoma 91.3% | SW-620 colon 59.7% | MCF7 breast 49% | HCT-116 colon 47.9% | HCC-2998 colon 107% | KM12 colon 100%

CC(C)(C)OC(=O)NCc1ccc(CNc2c([N+](=O)[O-])cnc3ccccc23)cc1
inactive: T-47D breast 28.1% | BT-549 breast 54.8% | MDA-MB-435 melanoma 56.4% | SW-620 colon 89.6% | MCF7 breast 40.6% | HCT-116 colon 37.7% | HCC-2998 colon 84.7% | KM12 colon 74.9%

Cc1ccc(S(=O)(=O)c2nc(-c3ccc(F)cc3)oc2S(C)(=O)=O)cc1
active: SW-620 colon -66.3%
inactive: T-47D breast 60.8% | BT-549 breast 43% | MDA-MB-435 melanoma 77.2% | MCF7 breast 33.6% | HCT-116 colon 36.3% | HCC-2998 colon 102% | KM12 colon 103%

O=c1c2ccccc2cc2n1CCN=C2c1ccccc1
inactive: T-47D breast 91.7% | BT-549 breast 116% | MDA-MB-435 melanoma 104% | SW-620 colon 96% | MCF7 breast 94.7% | HCT-116 colon 106% | HCC-2998 colon 109% | KM12 colon 104%

COc1ccc(C(C)=C(c2ccc(OCCN3CCCCCC3)cc2)c2ccc(OCCN3CCCCCC3)cc2)cc1
inactive: BT-549 breast 13.2%
active: T-47D breast -32.2% | MDA-MB-435 melanoma -83.7% | SW-620 colon -50.4% | MCF7 breast -72.4% | HCT-116 colon -93% | HCC-2998 colon -79.3% | KM12 colon -24.8%

C#CCOc1ccccc1C(OC(=O)c1ccccc1)C(=O)NC(C)(C)C(C)(C)C (stereo not given)
inactive: T-47D breast 73.5% | BT-549 breast 85% | MDA-MB-435 melanoma 96.2% | SW-620 colon 96.9% | MCF7 breast 79.9% | HCT-116 colon 60.5% | HCC-2998 colon 96.1% | KM12 colon 92.7%

CCCCN1C(=O)/C(=c2\sc3n(c2=O)C2C(NN=3)N(CC)C(=O)N2CC)c2cc(C)ccc21 (stereo not given)
inactive: T-47D breast 93.8% | BT-549 breast 96.3% | MDA-MB-435 melanoma 84.5% | SW-620 colon 95.1% | MCF7 breast 80% | HCT-116 colon 85.3% | HCC-2998 colon 109% | KM12 colon 94.1%

O=[N+]([O-])c1ccc(NC(=S)NNC(=S)Nc2ccc(Br)cc2)cc1
inactive: T-47D breast 73.3% | BT-549 breast 103% | MDA-MB-435 melanoma 99% | SW-620 colon 91.1% | MCF7 breast 70.1% | HCT-116 colon 90.6% | HCC-2998 colon 53.7% | KM12 colon 55.4%

COc1cc(NC(=O)Nc2cccc(-c3cc(=O)c4c(OC)c(OC)c(OC)cc4o3)c2)cc(OC)c1OC
inactive: T-47D breast 11.9% | BT-549 breast 31.9% | MDA-MB-435 melanoma 57.1% | SW-620 colon 41.3% | MCF7 breast 40.7% | HCT-116 colon 28.9% | HCC-2998 colon 60.7% | KM12 colon 38.7%

Cc1csc(/N=C(N)/N=C(\N)c2cccc(C#N)c2)n1
active: MDA-MB-435 melanoma -6.51%
inactive: T-47D breast 79.7% | BT-549 breast 73.1% | SW-620 colon 44.4% | MCF7 breast 77.7% | HCT-116 colon 49.7% | HCC-2998 colon 87.7% | KM12 colon 46.4%
